Source: PubChem
D1 antag: blocks dopamine activation of the human D1 receptor | AID 504652 | hit rate 3.2% among 360,000 | activity change, negative = inhibition, % at 10 µM | HEK293 TREx D1 cells, calcium flux, dopamine EC80; stronger effect = lower value; in the data active means activity change below about -30%
Target sequence (P21728 whole entry, looked up): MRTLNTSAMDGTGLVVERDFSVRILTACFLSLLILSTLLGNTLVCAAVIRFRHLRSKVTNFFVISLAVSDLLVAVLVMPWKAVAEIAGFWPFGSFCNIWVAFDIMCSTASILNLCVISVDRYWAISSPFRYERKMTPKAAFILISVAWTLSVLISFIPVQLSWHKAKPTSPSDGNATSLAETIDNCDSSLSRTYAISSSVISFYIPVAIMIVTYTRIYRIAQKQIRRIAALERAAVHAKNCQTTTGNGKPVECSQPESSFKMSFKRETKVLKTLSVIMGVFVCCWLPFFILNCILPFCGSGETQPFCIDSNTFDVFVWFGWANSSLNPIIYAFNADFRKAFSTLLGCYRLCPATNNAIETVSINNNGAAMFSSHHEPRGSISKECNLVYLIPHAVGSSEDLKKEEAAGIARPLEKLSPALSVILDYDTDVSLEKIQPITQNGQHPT
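Calcium flux readout: force-coupled, inducible Hek293 Trex D1 line, cells induced overnight at 30 C with tetracycline, dye-loaded 30–90 min at RT. Antagonism scored against EC80 dopamine challenge given 180 s after compound.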
BCR signal inh: blocks chronic active B-cell receptor signaling | ABC-DLBCL IkBa-CBG/CBR reporter, luminescence ratio, 4 h | AID 493014 | hit rate 0.05% among 340,000 | Potency, µM (highest dose often 46.1 µM), usual class: inhibitors; active means well fitted inhibition curve with a large enough effect in the signal ratio, with a control signal flat, not every such curve was filed as active; inconclusive means small, poorly fitted or top-dose-only effect, or effect the other way, or a change in a side signal; the % refers to the signal ratio
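TMD8 human ABC-DLBCL cells with doxycycline-inducible IκBα–green luciferase fusion and unfused red luciferase, in 0.5% FBS medium; compounds up to 46 uM, 4 h at 37C. Green/red luminescence ratio, filter-overlap corrected, fitted to concentration-response curves.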
D1 agonist: human D1 receptor agonism; P21728; HEK293 T-REx D1 cells, calcium flux, agonist mode; activation, % at 2 µM; hit rate 1% among 360,000; AID 504660; in the data active means activation above about 30%
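Agonism was scored from calcium flux recorded over 180 s (1 read/s) after pintool compound addition, following a 10-cycle baseline. Cells were inducible force-coupled HEK293 TREx D1, plated overnight at 30 C and loaded with no-wash calcium dye.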
DRD3 agonist: agonists of human D3 dopamine receptor; P35462; D3R DiscoveRx beta-arrestin cells, luminescence, 90 min; max activation, %; hit rate 0.58% among 410,000; AID 652048; in the data active means max activation above about 30%
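Cells at 1500/well, incubated overnight, then treated with pinned compounds (dopamine as control) for 90 min at 37 degrees C. DiscoveRx reagent added for 30 - 60 minutes at room temperature; luminescence read.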
D1 PAM: enhances dopamine response at the human D1 receptor; hit rate 0.036% among 360,000; P21728; AID 504651; potentiation, % at 10 µM; HEK293 TREx D1 cells, calcium flux, dopamine EC20 potentiation; in the data active means potentiation above about 30%
D3 antag: D3 dopamine receptor (human) antagonism. max response, negative = inhibition, %. AID 652054. hit rate 2.5% among 360,000. D3R cells, DiscoveRx beta-arrestin luminescence, antagonist mode; stronger effect = lower value; in the data active means max response below about -50%; inconclusive means no clear call, values can overlap the other calls
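Cells plated overnight at 1500 cells/well, then exposed to library compounds with dopamine controls for 90 minutes at 37 degrees C. DiscoveRx reagent added for 30–60 minutes at room temperature; luminescence read, quantitative HTS format.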
Large screens that a line does not name were inactive; ! = a repeat was not active. Most compounds without a hit are left out; they make up all but 6% or so of the library.

Cc1ccc(CN(Cc2ccco2)C(=O)COc2ccccc2C)cc1	DRD3 agonist 35.7 (no result: BCR signal inh, D3 antag)
O=C(CCCN1C(=O)/C(=C/c2ccccc2)SC1=S)NCCCn1ccnc1	D1 antag -30, BCR signal inh inconclusive
CCC/C(=N\NC(=O)c1ccc(CSc2nncn2C)cc1)c1ccccc1	none
CCNC(=S)Nc1ccc(NC(=O)c2ccccc2O)cc1	D3 antag inconclusive
CCOc1ccc(-c2cc3c(=O)n(Cc4nc(-c5cccc(OC)c5OC)oc4C)ccn3n2)cc1Cl	none (no result: BCR signal inh, D3 antag)
CN(C)c1ccc(C=C(c2nnnn2-c2ccccc2)c2nnnn2-c2ccccc2)cc1	D1 agonist 61
CC(=O)O[C@H]1C[C@@H]2CC[C@@H]3[C@H](CC[C@@]4(C)[C@H]3C[C@H](N3CC[N+](C)(C)CC3)[C@@H]4OC(C)=O)[C@@]2(C)C[C@@H]1N1CC[N+](C)(C)CC1	none (no result: D1 antag, BCR signal inh, D1 agonist, D1 PAM, D3 antag)
O=C(CN1C(=O)COc2ccc(S(=O)(=O)N3CCCC3)cc21)N1CCN(c2ccc(Cl)cc2)CC1	none (no result: BCR signal inh, D3 antag)
Cc1nc2ccccc2n1C1CCN(CC(=O)NCc2ccc(F)cc2)CC1	D1 antag -43
Cc1cc(OC(C)C(=O)NC2CCN(Cc3ccccc3)CC2)c2c(C)cc(=O)oc2c1 (stereo not given)	D3 antag -62
CCOC(=O)N1CCN(S(=O)(=O)c2ccc(C(=O)N(CCCN(C)C)c3nc4ccc(OC)cc4s3)cc2)CC1	none
O=C(O)CCCNS(=O)(=O)c1cccs1	D1 antag -58
CN(C)CCN(Cc1ccccc1)c1ccccn1	D1 antag -31!, D3 antag inconclusive
C#CCn1cc(CNC[C@H]2O[C@@H](n3cnc4c(=O)[nH]c(N)nc43)[C@H](O)[C@@H]2O)c2ccccc21	none (no result: D1 antag, BCR signal inh, D1 agonist, D1 PAM)
CCOCCc1nn2c(=O)cc(COC(=O)c3ccc(NC(=O)c4cccs4)cc3)nc2s1	none (no result: BCR signal inh, D3 antag)
Cc1cccc(S(=O)(=O)NC2CCN(C#N)C2)c1 (stereo not given)	none (no result: BCR signal inh, DRD3 agonist, D3 antag)
Cc1ccc2c(CC(=O)Nc3c(C)n(C)n(-c4ccccc4)c3=O)coc2c1	D1 antag -80.1, BCR signal inh inconclusive
CC(C)CNC(=O)C(=O)Nc1c2c(nn1-c1ccccc1)CS(=O)(=O)C2	none (no result: D1 antag, D3 antag)
Nc1n[nH]c(C2CCCCC2)n1	none
CCc1ccc(S(=O)(=O)Nc2cc(SCC(=O)O)c(O)c3ccccc23)cc1	BCR signal inh inconclusive, D3 antag -63.0
O=C(NCc1ccccc1Cl)c1ccc(Cn2c(SCc3ccccc3)nc3cccnc32)cc1	none (no result: BCR signal inh, D3 antag)
O=C(Cc1ccccc1)NC(NC(=S)Nc1cc(Cl)ccc1Cl)C(Cl)(Cl)Cl (stereo not given)	BCR signal inh inconclusive, D3 antag inconclusive
COc1ccc(S(=O)(=O)c2cn(C)c3cc(N4CCCCCC4)c(F)cc3c2=O)cc1	none (no result: BCR signal inh, D3 antag)
C[C@@H](NC(=O)[C@@H]1Cc2ccccc2CN1C(=O)OC(C)(C)C)C(=O)NC1CCCC1	D1 antag -40.5
Nc1c(-c2n[nH]c(=S)n2-c2ccc(Cl)cc2Cl)cnn1-c1ccccc1	none
CCCNC(=O)C1CCN(c2nc(C)cc(C)n2)CC1	none
CCC1Oc2ccc(Cl)cc2N(CC(=O)NCCc2ccc(Cl)cc2)C1=O (stereo not given)	none (no result: D3 antag)
CCn1cc(NC(=O)Nc2ccccc2C(=O)OC)c(C(N)=O)n1	none
CCN1/C(=C2\SC(=S)N(Cc3ccccc3)C2=O)Sc2ccccc21	none
COC(=O)c1ccc(NC(=O)CSc2ccccc2)cc1	D1 antag -75
Cc1ccccc1OCCCCN1CCCCC1	none
Oc1cccc(C=Nc2cccc3ccccc23)c1O	BCR signal inh inconclusive, D3 antag -75
O=C(N/N=C/c1c(O)ccc2ccccc12)c1cccc(C(F)(F)F)c1	D1 antag -31.4, BCR signal inh inconclusive, D1 agonist 162.0
CSc1sccc1/C=N/O	BCR signal inh inconclusive, D3 antag -55
CN1CCN(c2ccc(NC(=O)c3ccc4ccccc4c3)cc2)CC1	D1 antag -71, D3 antag inconclusive
Cc1ccc(CN2C(=O)C(CC(C)C)Nc3ncnc(N4CCCCC4)c32)cc1 (stereo not given)	none (no result: D1 antag, BCR signal inh, D1 agonist, D1 PAM)
COC(=O)c1ccccc1NC(=O)/C=C/c1cc(OC)c(OC)c(OC)c1	BCR signal inh 16µM
O=C(NC1CSCC1OC(=O)c1ccccc1)c1ccccc1 (stereo not given)	D1 antag -38.9, BCR signal inh inconclusive
CCN(CC)C(=O)c1cccc(NC(=O)CC23CC4CC(CC(C4)C2)C3)c1	none
COc1ccc(-c2cnc3c(NC(C)=O)cc(-c4cccc(C(=O)N(C)C)c4)cn23)cc1OC	none (no result: D1 antag, BCR signal inh, D1 agonist, D1 PAM)
CCC(C)NC(=O)COC(=O)c1ccccc1OCC(=O)Nc1ccc(Br)cc1 (stereo not given)	BCR signal inh inconclusive
Cc1ccn2c(Nc3ccccc3)c(-c3c[nH]c4ccccc34)nc2c1	none (no result: BCR signal inh, D3 antag)
O=C(/C=C/c1cccc([N+](=O)[O-])c1)NC(=S)Nc1ccc(CN2CCOCC2)cc1	D3 antag -58
COc1ccc2oc(C(=O)OCC(=O)NC3CCCC3)c(C)c2c1	D1 antag -37
N#CC1=C(SCC(=O)Nc2cccc3cccnc23)NC(=O)C(C#N)C12CCCCC2 (stereo not given)	BCR signal inh inconclusive, DRD3 agonist 38.7
COc1ccccc1C(=O)Nc1nc2ccc(S(=O)(=O)N3CCCC3)cc2s1	none (no result: BCR signal inh, D3 antag)
CCOC(=O)c1cccc(NC(=O)c2ccc3nc(Cc4ccccc4)oc3c2)c1	none (no result: BCR signal inh, D3 antag)
CCn1cnc2c1c(=O)n(CC(=O)Nc1ccc3c(c1)OC(F)(F)O3)c(=O)n2Cc1ccccc1	D3 antag -50.1
COC(=O)c1ccccc1NC(=S)NC(NC(=O)c1ccco1)C(Cl)(Cl)Cl (stereo not given)	BCR signal inh inconclusive
Cc1ccccc1CN(C)CCc1ccccn1	none
COc1ccccc1CNC(=O)c1ccc2nc(C)c(N(C)Cc3ccc(NC(C)=O)cc3)n2c1	none (no result: D1 antag, BCR signal inh, D1 agonist, D1 PAM)
O=C(CN1CCC(C(=O)c2ccc(F)cc2)CC1)Nc1ccccc1Cl	D3 antag -56.9
CCCCN(CC)CCNC(=S)Nc1ccc2nc(N3CCN(C)CC3)cc(C)c2c1	BCR signal inh inconclusive, D3 antag inconclusive
CCc1ccc(NC(=O)C(C)OC(=O)c2cc(=O)[nH]c3ccc(S(=O)(=O)Nc4ccc(F)cc4)cc23)cc1 (stereo not given)	D1 antag -37
O=C(NC(=S)Nc1ccc(CN2CCOCC2)cc1)c1ccc([N+](=O)[O-])cc1	D3 antag -50
O=C(Nc1ccc(Br)cc1)c1cccc(S(=O)(=O)Nc2ccccn2)c1	D1 antag -61.6, BCR signal inh inconclusive
CSCCC(NC(=O)c1ccccc1Cl)C(=O)N(C)CC(=O)Nc1ccc(N2CCOCC2)cc1 (stereo not given)	none
Cc1ccc([N+](=O)[O-])cc1/C=N/Nc1nnnn1-c1ccccc1	D1 antag -59
NC(=O)c1ccc[n+](CC(=O)c2ccc(Cl)c(Cl)c2)c1	D1 antag -83
Cn1nnnc1Sc1ncnc2scc(-c3ccc(C(=O)OC(C)(C)C)cc3)c12	none (no result: BCR signal inh, DRD3 agonist, D3 antag)
COC(=O)Cc1cc(=O)[nH]c(/N=C(\N)Nc2ccc(C)cc2C)n1	D1 antag -32
O=C(Nc1ccc(Cl)c(Cl)c1)N1CCCCCC1	BCR signal inh inconclusive
CCC1CCCCN1S(=O)(=O)c1ccc(C(=O)Nc2nnc(C3CC3)o2)cc1 (stereo not given)	none
